Experimental findings from PubChem BioAssay (NCI) are described below.

Each structure is given as a SMILES string. The panel holds about 83,000 compounds, 20% with a hit somewhere; the sample as a whole holds those more often.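 Compound tested at a single concentration for 48 hours in 96-well plates; a percent growth value below 10 was scored as active.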 A number with no mark means an inactive call. Activity calls are given as the source filed them.

Holding throughout (assay): NCI-60 one-dose screen, 48 h (100 = growth as untreated, 0 = no growth, -100 = all killed)
One assay relates to SK-MEL-2 melanoma. To be noted: 10 µM.
Another assay deals with EKVX NSCLC. As to conditions: 10 µM unless noted.
In a further assay the test system is SN12C renal. To be noted: 10 µM unless noted.
The next assay deals with UO-31 renal. To be noted: 10 µM unless noted.
Another assay relates to TK-10 renal. As to conditions: 10 µM unless noted.
The test system of a further assay is ACHN renal. To be noted: 10 µM unless noted.
Another assay deals with A498 renal. To be noted: 10 µM unless noted.
The test system of another assay is CCRF-CEM leukemia. As to conditions: 10 µM unless noted.
The next assay relates to MOLT-4 leukemia. As to conditions: 10 µM unless noted.
A further assay has as its system SR leukemia. As to conditions: 10 µM unless noted.
In another assay the test system is RPMI-8226 leukemia. To be noted: 10 µM unless noted.
The subject of the next assay is OVCAR-8 ovarian. As to conditions: 10 µM unless noted.
The subject of the next assay is OVCAR-5 ovarian. To be noted: 10 µM unless noted.
The test system of the next assay is OVCAR-4 ovarian. As to conditions: 10 µM unless noted.
The test system of the next assay is SK-OV-3 ovarian. To be noted: 10 µM unless noted.
The subject of a further assay is IGROV1 ovarian. As to conditions: 10 µM unless noted.
Another assay concerns OVCAR-3 ovarian. As to conditions: 10 µM unless noted.
Another assay deals with HS 578T breast. To be noted: 10 µM.
The next assay deals with NCI/ADR-RES ovarian. As to conditions: 10 µM unless noted.
Another assay has as its system CAKI-1 renal. To be noted: 10 µM unless noted.

For `CCN1/C(=C/C=C/c2n(-c3ccccc3)c3ccc(-c4nc5ccccc5s4)cc3[n+]2CC)N(c2ccccc2)c2ccc(-c3nc4ccccc4s3)cc21`, the growth in the assay with SK-MEL-2 melanoma is -23.5% (active); with EKVX NSCLC, 9.19% (active); in the assay with SN12C renal it was -2.95% (active); in the assay on UO-31 renal it was -7.26% (active); in the assay on TK-10 renal, -2.12% (active); in the assay with ACHN renal, -3.27% (active). For the same compound, the growth was -12.7% (active) in the assay on A498 renal; 24.5% in the assay with CCRF-CEM leukemia; 16.5% in the assay with MOLT-4 leukemia; 15.5% in the assay with SR leukemia; 8.29% (active) in the assay with RPMI-8226 leukemia; 10.6% with OVCAR-8 ovarian. Further, the growth in the assay on OVCAR-5 ovarian was 31.4%; with OVCAR-4 ovarian it was 24.7%; in the assay on SK-OV-3 ovarian, -4.86% (active); with IGROV1 ovarian, 14%; with OVCAR-3 ovarian, -0.0306% (active); with HS 578T breast, 28.2%. The growth in the assay with NCI/ADR-RES ovarian was 52.3%.

As to `Cc1ccccc1Nc1nc2nonc2nc1Nc1cccc(C)c1C`, the growth in the assay on SK-MEL-2 melanoma was 24.9%; with EKVX NSCLC, 27.2%; in the assay on SN12C renal, 44.3%; with UO-31 renal it was 51.4%; in the assay with TK-10 renal, 56.4%; in the assay with ACHN renal, 52.6%. For the same compound, the growth in the assay on CAKI-1 renal was 48.9%; with MOLT-4 leukemia it was 53.5%; in the assay with SR leukemia, 66.8%; in the assay with RPMI-8226 leukemia, 24.4%; in the assay on OVCAR-8 ovarian, 54.3%; with OVCAR-5 ovarian, 98.9%. The growth with OVCAR-4 ovarian was 30.3%; with SK-OV-3 ovarian, 56.6%; in the assay on IGROV1 ovarian, 74%; with OVCAR-3 ovarian it was 35.8%; with HS 578T breast, 72.6%; in the assay on NCI/ADR-RES ovarian, 56.5%.

Consider `CCN(CCN(C)C)C(=O)CNCc1cc(C(N)=O)ccn1`, for which the growth with SK-MEL-2 melanoma is 94.8%; in the assay with EKVX NSCLC, 104%; in the assay on SN12C renal, 98.8%; with UO-31 renal, 93.2%; in the assay with TK-10 renal, 96.4%; with ACHN renal it was 108%. The growth with CAKI-1 renal is 105%; with CCRF-CEM leukemia it was 93.6%; with MOLT-4 leukemia, 99.8%; with SR leukemia, 93%; in the assay with RPMI-8226 leukemia, 96.1%; in the assay on OVCAR-8 ovarian, 89.9%. Also, the growth with OVCAR-5 ovarian was 101%; in the assay on OVCAR-4 ovarian, 109%; with SK-OV-3 ovarian, 96.4%; in the assay on IGROV1 ovarian, 109%; with OVCAR-3 ovarian, 119%; with HS 578T breast, 108%. Also, the growth with NCI/ADR-RES ovarian was 104%.

On to `CC(C)[C@@H](C)/C=C/[C@@H](C)[C@H]1CCC2=C3C=CC4=CC(=O)CC[C@]4(C)[C@H]3CC[C@@]21C`, for which the growth in the assay with SK-MEL-2 melanoma is 101%; with EKVX NSCLC, 99.1%; in the assay with SN12C renal, 101%; in the assay with UO-31 renal, 92%; in the assay on TK-10 renal, 87.8%; in the assay on ACHN renal, 109%. For the same compound, the growth in the assay with CAKI-1 renal was 93.9%; with MOLT-4 leukemia it was 85.5%; in the assay with SR leukemia, 70.8%; with RPMI-8226 leukemia, 66%; in the assay with OVCAR-8 ovarian, 91.1%; in the assay with OVCAR-5 ovarian it was 105%. The growth in the assay with OVCAR-4 ovarian was 101%; in the assay with SK-OV-3 ovarian it was 105%; with IGROV1 ovarian it was 110%; with OVCAR-3 ovarian it was 116%; in the assay on HS 578T breast, 108%; in the assay with NCI/ADR-RES ovarian, 101%.

In the case of `CCc1nc2ccc(Cc3ccc(C(=O)NO)cc3)cc2c(=O)n1CCc1ccccc1`, the growth is -33.4% (active) in the assay on SK-MEL-2 melanoma; -23.3% (active) with EKVX NSCLC; -20.5% (active) in the assay with SN12C renal; -63.4% (active) with UO-31 renal; -29.7% (active) in the assay with TK-10 renal; -35.3% (active) with ACHN renal. Moreover, the growth was -37% (active) in the assay on CAKI-1 renal; 2.95% (active) in the assay on CCRF-CEM leukemia; -18.7% (active) in the assay with MOLT-4 leukemia; 2.05% (active) in the assay with SR leukemia; 6.11% (active) in the assay on RPMI-8226 leukemia; -31% (active) with OVCAR-8 ovarian. Further, the growth with OVCAR-5 ovarian was 1.71% (active); in the assay with OVCAR-4 ovarian, -7.64% (active); with SK-OV-3 ovarian it was -26.9% (active); in the assay on IGROV1 ovarian, -56.7% (active); in the assay with OVCAR-3 ovarian, -37.1% (active); in the assay on HS 578T breast, 14.9%. In the assay with NCI/ADR-RES ovarian, the growth is -17.3% (active).

On to `Cc1cc2c(-c3nc4ccccn4c3N)c(O)c(O)cc2c(O)c1-c1c(C)cc2c(-c3nc4ccccn4c3N)c(O)c(O)cc2c1O`, for which the growth in the assay with SK-MEL-2 melanoma was -20.6% (active); with EKVX NSCLC, 21.8%; in the assay with SN12C renal, 10.1%; in the assay on UO-31 renal, 31.2%; in the assay on TK-10 renal, 11.9%; in the assay on ACHN renal, 17.4%. Also, the growth was 2.77% (active) in the assay on A498 renal; 23.1% in the assay on CCRF-CEM leukemia; 23.5% in the assay with MOLT-4 leukemia; 26.9% with SR leukemia; 9.18% (active) in the assay on RPMI-8226 leukemia; 19.9% in the assay on OVCAR-8 ovarian. For the same compound, the growth is 36.7% in the assay with OVCAR-5 ovarian; 33.7% with OVCAR-4 ovarian; -10.4% (active) with SK-OV-3 ovarian; 28.9% in the assay on IGROV1 ovarian; 26.5% with OVCAR-3 ovarian; 37.6% in the assay with HS 578T breast. Moreover, in the assay with NCI/ADR-RES ovarian, the growth was 26.4%.

Take `Cc1sc2c(c1C)c(=O)nc1c(-c3nc(-c4ccccc4)cs3)n[nH]n12`: the growth with SK-MEL-2 melanoma is 99.9%; in the assay on EKVX NSCLC it was 80.1%; in the assay with SN12C renal, 100%; in the assay with UO-31 renal it was 76.2%; in the assay with TK-10 renal, 145%; in the assay with ACHN renal it was 97.1%. For the same compound, the growth in the assay on A498 renal is 105%; in the assay on CCRF-CEM leukemia, 85.8%; in the assay with MOLT-4 leukemia, 85.7%; in the assay on SR leukemia, 90.5%; in the assay with RPMI-8226 leukemia it was 93.8%; in the assay with OVCAR-8 ovarian, 99.8%. Moreover, the growth was 109% in the assay with OVCAR-5 ovarian; 106% in the assay with OVCAR-4 ovarian; 89.6% in the assay with SK-OV-3 ovarian; 96.9% with IGROV1 ovarian; 96.4% in the assay on OVCAR-3 ovarian; 93.4% with HS 578T breast. Moreover, the growth in the assay on NCI/ADR-RES ovarian was 96.1%.

For `CO/C=C/C(=O)c1cc2cnc3c(=N)cc(NC(=O)C(C)C)c([nH]1)c23`, the growth in the assay on SK-MEL-2 melanoma was -65.6% (active); with EKVX NSCLC, -36.4% (active); in the assay on SN12C renal, 1.75% (active); in the assay with UO-31 renal it was -20.1% (active); with TK-10 renal it was -47.2% (active); with ACHN renal it was -1.54% (active). The growth in the assay on A498 renal is -46.1% (active); with CCRF-CEM leukemia it was 0.169% (active); in the assay with MOLT-4 leukemia, -38.7% (active); in the assay with SR leukemia it was -24% (active); in the assay with RPMI-8226 leukemia it was -38.1% (active); in the assay on OVCAR-8 ovarian, 0.655% (active). The growth with OVCAR-5 ovarian was -16.3% (active); in the assay on OVCAR-4 ovarian it was -10.7% (active); in the assay on SK-OV-3 ovarian it was -25.7% (active); with IGROV1 ovarian, -40% (active); in the assay on OVCAR-3 ovarian it was -45.1% (active); with HS 578T breast, -6.02% (active). Moreover, the growth with NCI/ADR-RES ovarian is -9.63% (active).
